PubChem BioAssay (NCATS)
Results filed as inconclusive are left out. Where a call stands in place of a potency, no number is given. Active and inactive are the calls of the source. Calls come from the whole dose curve; as a rule, active = well fitted cell-killing curve with a large enough effect; inconclusive = small, poorly fitted or top-dose-only effect, or effect the other way; inactive = flat fitted curve, though single readings scatter.

Key:
[1] = tested on: Tov-21-G; test: Primary qHTS to identify gynecologic anti-cancer compounds using libraries of approved drugs and bioactive compounds (AID 1345084); details: Gynecologic cancer cell panel viability, ATPlite luminescence, 48 h; series mostly up to 57.5 µM; note: nearly all actives have a fitted effect of over 55% in size
In short: (§1)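 48 h compound exposure at 37 C, 5% CO2; five-point qHTS. ATPlite luminescence readout of cell ATP.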

[2] = tested on: Tov112D; test: as above; details: Gynecologic cancer cell panel viability, ATPlite luminescence, 48 h; series mostly up to 57.5 µM
In short: as §1
Potency is the fitted concentration of half-maximal effect.

Row | SMILES | Potency [1] | Potency [2]
1 | O=C(CCl)Nc1cccc(NC2=NS(=O)(=O)c3ccccc32)c1 | inactive | 
2 | Cc1[nH]c2ccc(F)cc2c1-c1nc2c3cccnc3c3ncccc3c2[nH]1 | inactive | 3.98 µM (active)
3 | O=C(Nc1ccccc1Cl)c1cnc2ccc(C3CCNCC3)cn12 | 1.58 µM (active) | inactive
4 | O=C(NCc1ccccc1-c1ccccc1C(=O)NCCc1ccccn1)OCc1ccccc1 | inactive | inactive
5 | COc1cc2nc(C3CC3)nc(N3CCN(c4ccccc4OC)CC3)c2cc1OC | inactive | inactive
6 | CC(C)(O)C1Cc2c(ccc(C(=O)CCc3ccccc3)c2O)O1 (configuration not stated) | 12.6 µM (active) | 10 µM (active)
7 | NS(=O)(=O)Nc1ncnc(OCCOc2ncc(Br)cn2)c1-c1ccc(Br)cc1 | inactive | inactive
8 | C=C1CC[C@@H]2[C@](C)(CO)[C@H](O)CC[C@@]2(C)[C@@H]1C/C=C1/C(=O)OCC1OC(=O)/C(=C/CO)C(O)C[C@@H]1C(=C)CC[C@@H]2[C@](C)(CO)[C@H](O)CC[C@]21C (some centres not stated) | inactive | inactive
9 | C/C=C/C=C/C=C/C(=O)O[C@@H]1C=C(CO)C(O)(C(=O)OC)[C@@]2(C)CCCC(C)(C)C12 (some centres not stated) | inactive | inactive
10 | Clc1ccc(Cn2c(Cc3ccccc3)nc3ccccc32)cc1 | inactive | inactive
11 | O=c1cc(N2CCOCC2)nc2c3ccccc3ccn12 | inactive | inactive
12 | CC(=O)O[C@@H]1C[C@@]2(C)C(CC[C@]3(C)C2CC=C2C4CC(C)(C)CC[C@]4(C(=O)O)CC[C@]23C)C(C)(C)[C@H]1O (some centres not stated) | inactive | inactive
13 | C=C1C(=O)OC2CC(C)C(CCC(C)O)=CCC12 (configuration not stated) | inactive | inactive
14 | Cc1cccc(CC(=O)N2CCc3c2ccc(-c2cn(C)c4ncnc(N)c24)c3F)n1 | inactive | inactive
15 | N#Cc1cc(-c2ccnc(Nc3ccc(N4CCOCC4)cc3)n2)ccc1OC1CCOCC1 | inactive | inactive
16 | CCCCC1CCC(c2nc(-c3ccncc3)no2)CC1 (configuration not stated) | inactive | inactive
17 | Cc1csc(N(C(=O)CSc2ccc(-c3ccccc3)nn2)C2CC2)n1 | inactive | inactive

Row | SMILES | Potency [1] | Potency [2]
18 | CC(O)(C(=O)C1CC1(CO)COC1OC(CO)C(O)C(O)C1O)C1C(O)CC2C3CC=C4CC(O)CC(O)C4(C)C3C(O)CC21C (configuration not stated) | 0.562 µM (active) | 0.562 µM (active)
19 | COc1cc(C#N)ccc1S(=O)(=O)Nc1ccc2c(c1)cc(C)c(=O)n2C | inactive | inactive
20 | C/C=C(\C)C(=O)OC1C[C@@]2(COC(C)=O)O[C@H]2/C=C\[C@@]2(C)O[C@@H]2[C@H]2OC(=O)C(COC(C)=O)=C12 (some centres not stated) | inactive | inactive
21 | O=C(NCCCNc1nc(Nc2cccc(CN3CCOCC3)c2)ncc1C1CC1)C1CCC1 | 15.8 µM (active) | inactive
22 | O=C(Nc1ccccc1)c1ccc(Nc2nnc(-c3ccc(O)cc3)c3ccccc23)cc1 | inactive | inactive
23 | Cc1cc(Nc2nc(-c3ccccc3)nc3ccccc23)n[nH]1 | 10 µM (active) | inactive
24 | CC#CC(=O)Nc1ccc2ncnc(Nc3cccc(Br)c3)c2c1 | 14.1 µM (active) | 12.6 µM (active)
25 | Cn1nc(C(C)(C)C)cc1C(=O)N[C@@H](Cc1cccc(Cl)c1)C(=O)NCC#N | inactive | inactive
26 | CCCc1cc(C)[nH]c(=O)c1CNC(=O)c1cc(-c2ccc(N3CCN(C(C)C)CC3)nc2)cc2c1cnn2C(C)C | inactive | inactive
27 | C[C@H](Nc1cc2c(-c3ccc4c(c3)OCO4)noc2cn1)c1ccccc1 | inactive | inactive
28 | NC(N)=NC(=O)c1cnn(-c2cccc3ncccc23)c1C1CC1 | inactive | inactive
29 | O=C(CNC(=O)c1cccc(C(F)(F)F)c1)N[C@@H]1CCN(Cc2ccc(Cl)cc2)C1 | inactive | inactive
30 | Cc1cc(N2CCOCC2)ccc1Nc1nc(NC2CCCCC2)c2[nH]cnc2n1 | inactive | inactive
31 | C/C(=C/C=C\C=C\Cc1cnco1)[C@@H](O)C(C)(C)C(N)=O | inactive | inactive
32 | C[C@@H]1O[C@@H](O[C@H]2[C@@H]3C=CO[C@@H](O[C@@H]4O[C@H](CO)[C@@H](O)[C@H](O)[C@H]4O)[C@@H]3[C@@]3(CO)O[C@@H]23)[C@H](O)[C@H](OC(=O)/C=C/c2ccccc2)[C@H]1O | inactive | inactive
33 | CS/C=C/C(=O)O[C@@H]1CCC2=CC(=O)C(=C(C)C)C[C@]2(C)[C@H]1C | inactive | inactive
34 | CN(C)CCC(CSc1ccccc1)Nc1ccc(S(=O)(=O)NC(=O)c2ccc(N3CCN(Cc4ccccc4-c4ccc(Cl)cc4)CC3)cc2)cc1[N+](=O)[O-] (configuration not stated) | inactive | inactive
